Experimental data as given in PubChem BioAssay (Tox21).
Unmarked numbers belong to inactive results. Records with an inconclusive call do not appear. A call without a number means that no potency is given here. Active and inactive are the calls of the source. Unless noted, calls follow the shape of the dose curve; as a rule, active = well fitted curve in the direction sought with a large enough effect in the repeat runs; inconclusive = weak or mixed curves; inactive = no such curve, though single readings can be large; an effect the other way counts as inactive or inconclusive.

Key:
[1] = A CellTox Green Cytotoxicity Assay to monitor cytotoxicity in HEK293 cells - 32 hour (AID 1224881); also: nearly all actives have a fitted effect of over 40% in size
Procedure, shortened: (§1)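 HEK293 cells, 600/well, were preincubated 5 hours and then exposed to compounds at 37 C for up to 40 hours. A cell-impermeant cyanine dye staining dead-cell DNA was read by fluorescence at 0, 8, 16, 24, 32 and 40 h time points.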

[2] = A CellTox Green Cytotoxicity Assay to monitor cytotoxicity in HepG2 cells - 0 hour (AID 1224882); also: nearly all actives have a fitted effect of over 35% in size
Procedure, shortened: (§2)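 HepG2 cells, 600/well, preincubated 5 h with CellTox Green dye, then exposed to Tox21 compounds in DMSO at 37 C for up to 40 h. Dead-cell DNA fluorescence read at the indicated time point.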

[3] = A CellTox Green Cytotoxicity Assay to monitor cytotoxicity in HepG2 cells - 32 hour (AID 1224883); also: nearly all actives have a fitted effect of over 50% in size; also: potency is read from the fitted curve at half-maximal effect
Procedure, shortened: as §2

[4] = A CellTox Green Cytotoxicity Assay to monitor cytotoxicity in HEK293 cells - 8 hour (AID 1224884); also: nearly all actives have a fitted effect of over 35% in size
Procedure, shortened: as §1

[5] = qHTS RealTime-Glo MT Cell Viability Assay in HepG2 cells - 16 hour (AID 1224885); also: nearly all actives have a fitted effect of over 50% in size
Procedure, shortened: (§3)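 Compound treatment began 5 h after plating HepG2 cells (600/well) with NanoLuc luciferase and prosubstrate. Plates stayed at 37 C for 40 h; luminescence was captured at six time points, 0 h through 40 h.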

[6] = qHTS RealTime-Glo MT Cell Viability Assay in HEK293 cells - 24 hour (AID 1224886); also: top concentration of the series differs between compounds; nearly all actives have a fitted effect of over 50% in size
Procedure, shortened: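 Quantitative high-throughput screen of the Tox21 10K library in HEK293: cells and RealTime-Glo reagents plated together, compound added at 5 h, luminescence monitored through 40 h at 37 C.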

[7] = qHTS RealTime-Glo MT Cell Viability Assay in HEK293 cells - 8 hour (AID 1224887); also: top concentration of the series differs between compounds; nearly all actives have a fitted effect of over 50% in size
Procedure, shortened: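 600 cells/well were plated with the nonlytic NanoLuc/prosubstrate reagent, pre-incubated 5 h, then given 23 nL of compound in DMSO. Incubation at 37 C for 40 h, with luminescence from viable-cell-reduced substrate read repeatedly from 0 h.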

[8] = A CellTox Green Cytotoxicity Assay to monitor cytotoxicity in HEK293 cells - 16 hour (AID 1224888); also: nearly all actives have a fitted effect of over 35% in size
Procedure, shortened: as §1

[9] = A CellTox Green Cytotoxicity Assay to monitor cytotoxicity in HepG2 cells - 8 hour (AID 1224890); also: nearly all actives have a fitted effect of over 45% in size
Procedure, shortened: as §2

[10] = qHTS assay to identify small molecule antagonists of the estrogen receptor alpha (ER-alpha) signaling pathway using the BG1 cell line in the presence of 0.1 nM 17-beta-estradiol - cell viability counter screen (AID 1259241); also: nearly all actives have a fitted effect of over 40% in size
Procedure, shortened: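 Live-cell protease activity (CellTiter-Fluor fluorescence, 30 min) was read in the same wells after VM7Luc4E2 cells had been exposed to compounds with 0.1 nM 17beta-estradiol for 22 hr at 37C.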

[11] = qHTS assay to identify small molecule antagonists of the androgen receptor (AR) signaling pathway using the MDA cell line in the presence of 0.5 nM R1881 - cell viability counter screen (AID 1259242); also: nearly all actives have a fitted effect of over 45% in size
Procedure, shortened: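 MDA-kb2 cells (MMTV-luciferase, AR/GR responsive) were treated with compounds plus 0.5 nM R1881 (final) for 16 hr at 37C, 0% CO2. Viability was then read in the same wells as live-cell protease fluorescence (CellTiter-Fluor, 30 min).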

[12] = qHTS assay to identify small molecule HDAC inhibitors (AID 1259364); also: top concentration of the series differs between compounds; nearly all actives have a fitted effect of over 45% in size
Procedure, shortened: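 Wild-type HCT-116 cells, plated overnight at 37 C, exposed to compounds 2 hr at 37 C; luminogenic HDAC-Glo substrate then added 30 min at room temperature. Luminescence reports relative endogenous class I/II HDAC activity.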

[13] = qHTS assay to identify small molecule HDAC inhibitors - cell viability counter screen (AID 1259365)
Procedure, shortened: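 HCT-116 (wild type), 1,500 cells/well, overnight 37C/5% CO2; compound in DMSO 2hr; CellTiter-Glo 30min RT; luminescence read.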

[14] = qHTS assay to identify small molecule agonists of the sonic hedgehog signaling (Shh) pathway - cell viability counter screen (AID 1259366); also: nearly all actives have a fitted effect of over 50% in size
Procedure, shortened: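 CellTiter-Fluor fluorescence read-out, 1 hr at 37C, added after 23hr compound exposure. Cells: 3T3 Gli1-Luc, an NIH/3T3 clone with stably integrated Gli1-Luc reporter, plated 4hr before compound.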

[15] = qHTS assay to identify small molecule antagonists of the sonic hedgehog signaling (Shh) pathway - cell viability counter screen (AID 1259367); also: nearly all actives have a fitted effect of over 55% in size
Procedure, shortened: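 Seed 3T3 Gli1-Luc cells at 2,000 per well; incubate 4 hr; add compound in DMSO, then conditioned medium; incubate at 37C with 5% CO2; add CellTiter-Fluor after 23 hr; read fluorescence 1 hr later.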

[16] = qHTS assay to identify small molecule agonists of the sonic hedgehog signaling (Shh) pathway (AID 1259368; calls by dose curve;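 also: NIH/3T3-derived 3T3Gli1-Luc cells carrying a stable Gli1-driven firefly luciferase reporter; series mostly up to about 92 µM; nearly all actives have a fitted effect of over 15% in size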)
Procedure, shortened: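 NIH/3T3-derived 3T3Gli1-Luc cells with stably integrated Gli1-driven firefly luciferase, 2,000 cells/well, compounds added after 4 hr. Incubated 24 hr at 37C, 5% CO2; luminescence read after 30 min with luciferase reagent at room temperature.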

[17] = qHTS RealTime-Glo MT Cell Viability Assay in HepG2 cells - 0 hour (AID 1224889); also: nearly all actives have a fitted effect of over 50% in size
Procedure, shortened: as §3

[18] = target: Estrogen receptor (Homo sapiens) (UniProt P03372); assay: qHTS assay to identify small molecule antagonists of the estrogen receptor alpha (ER-alpha) signaling pathway using the BG1 cell line in the presence of 0.1 nM 17-beta-estradiol (AID 1259244); also: nearly all actives have a fitted effect of over 50% in size
Procedure, shortened: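 VM7Luc4E2 cells (endogenous full-length ER-alpha, 4×ERE-luciferase), kept 5 days in phenol red-free, charcoal-stripped FBS medium; 4,000 cells/well. Compounds added with 0.1 nM (final) 17beta-estradiol, 22 hr at 37C; luminescence read with ONE-Glo after 30 min.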

[19] = qHTS assay to identify small molecule phospholipidosis (PLD) inducers (AID 1259344; active = well fitted curve in the direction sought with a large enough effect; an effect the other way counts as inactive or inconclusive)
Procedure, shortened: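 Quantitative HTS in HepG2: compound plus LipidTOX Red dye for 24 h, paraformaldehyde fixation with Hoechst 33342, widefield high-content imaging; amiodarone as positive and DMSO as negative control.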

Chain of Estrogen receptor (Homo sapiens) (P03372 whole entry, looked up): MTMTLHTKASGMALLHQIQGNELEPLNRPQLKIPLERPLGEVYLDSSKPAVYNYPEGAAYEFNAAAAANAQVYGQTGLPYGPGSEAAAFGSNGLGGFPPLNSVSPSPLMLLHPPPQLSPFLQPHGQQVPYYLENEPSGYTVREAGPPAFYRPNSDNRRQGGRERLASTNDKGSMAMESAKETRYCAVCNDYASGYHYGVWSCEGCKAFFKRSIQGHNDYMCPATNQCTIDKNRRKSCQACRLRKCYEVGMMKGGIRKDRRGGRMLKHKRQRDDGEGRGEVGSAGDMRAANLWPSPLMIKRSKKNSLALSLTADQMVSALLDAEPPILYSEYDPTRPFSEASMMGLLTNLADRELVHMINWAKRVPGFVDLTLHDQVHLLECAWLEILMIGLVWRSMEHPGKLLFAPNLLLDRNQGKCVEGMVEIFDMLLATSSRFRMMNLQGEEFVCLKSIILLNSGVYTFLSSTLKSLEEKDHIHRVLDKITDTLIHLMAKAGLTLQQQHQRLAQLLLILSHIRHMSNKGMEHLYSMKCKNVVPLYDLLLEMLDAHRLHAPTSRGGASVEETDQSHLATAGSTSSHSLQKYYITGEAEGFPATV

Compound: COC(C)OC
- Potency [1]: inactive
- Potency [2]: inactive
- Potency [3]: inactive
- Potency [4]: inactive
- Potency [5]: inactive
- Potency [6]: inactive
- Potency [7]: inactive
- Potency [8]: inactive
- Potency [9]: inactive
- Potency [10]: inactive
- Potency [11]: inactive
- Potency [12]: inactive
- Potency [13]: inactive
- Potency [14]: inactive
- Potency [15]: inactive
- outcome [16]: inactive

Compound: Cc1[nH]c(C)c(Cl)c(=O)c1Cl
- cytotoxicity increase [1]: -3.98% [at 15.8 µM]
- cytotoxicity [2]: -3.1% [at 15.8 µM]
- cytotoxicity increase [3]: -7.2% [at 15.8 µM]
- cytotoxicity increase [4]: -1.54% [at 15.8 µM]
- activity change, negative = cytotoxic [5]: 0.907% [at 15.8 µM]
- activity change, negative = cytotoxicity [6]: -19.4% [at 15.8 µM]
- activity change, negative = cytotoxicity [7]: -23.4% [at 15.8 µM]
- activity change [8]: -2.28% [at 15.8 µM, active compounds read high]
- activity change, negative = cytotoxicity [17]: -1.76% [at 15.8 µM]
- cytotoxicity increase [9]: -4.87% [at 15.8 µM]
- activity change, negative = cytotoxicity [10]: -5.47% [at 19 µM]
- viability change, negative = cytotoxic [11]: 1.2% [at 19 µM]
- Potency [18]: inactive
- Potency [19]: inactive
- activity change, negative = inhibition [12]: 7.15% [at 19 µM]
- activity change, negative = cytotoxicity [13]: 8.49% [at 19 µM]
- viability change, negative = cytotoxic [14]: 6.9% [at 19 µM]
- viability change, negative = cytotoxic [15]: 1.87% [at 19 µM]
- activity change [16]: -0.115% [at 18.9 µM]

Compound: COCCCN1CCC(NC(=O)c2cc(Cl)c(N)c3c2OCC3)CC1
- Potency [1]: inactive
- Potency [2]: inactive
- Potency [3]: inactive
- Potency [4]: inactive
- Potency [5]: inactive
- Potency [6]: inactive
- Potency [7]: inactive
- Potency [8]: inactive
- Potency [17]: inactive
- Potency [10]: inactive
- Potency [11]: inactive
- Potency [12]: inactive
- Potency [13]: inactive
- Potency [14]: inactive
- Potency [15]: inactive
- outcome [16]: inactive

Compound: COC(C)(C)CCO
- Potency [1]: inactive
- Potency [2]: inactive
- Potency [3]: inactive
- Potency [4]: inactive
- Potency [5]: inactive
- Potency [6]: inactive
- Potency [7]: inactive
- Potency [8]: inactive
- Potency [17]: inactive
- Potency [9]: inactive
- Potency [10]: inactive
- Potency [11]: inactive
- Potency [12]: inactive
- Potency [13]: inactive
- Potency [14]: inactive
- Potency [15]: inactive
- outcome [16]: inactive

Compound: C[C@H]1C[C@H]2[C@@H]3CCC4=CC(=O)C=C[C@]4(C)[C@@]3(Cl)[C@@H](O)C[C@]2(C)[C@@]1(O)C(=O)CO
- Potency [1]: inactive
- Potency [2]: inactive
- Potency [3]: inactive
- Potency [4]: inactive
- Potency [5]: inactive
- Potency [6]: inactive
- Potency [7]: inactive
- Potency [8]: inactive
- Potency [17]: inactive
- Potency [9]: inactive
- Potency [10]: inactive
- Potency [11]: inactive
- Potency [18]: inactive
- Potency [19]: inactive
- Potency [12]: inactive
- Potency [13]: inactive
- Potency [14]: inactive
- Potency [15]: inactive
- outcome [16]: inactive

Compound: CN(C)CCCN1c2ccccc2Sc2ccccc21
- Potency [1]: inactive
- Potency [2]: inactive
- Potency [3]: 23.9 µM (active)
- Potency [4]: inactive
- Potency [5]: inactive
- Potency [6]: inactive
- Potency [7]: inactive
- Potency [8]: inactive
- Potency [9]: inactive
- Potency [10]: inactive
- Potency [11]: inactive
- Potency [12]: inactive
- Potency [13]: inactive
- outcome [16]: inactive

Compound: C1CCCNCCC1
- Potency [1]: inactive
- Potency [2]: inactive
- Potency [3]: inactive
- Potency [4]: inactive
- Potency [5]: inactive
- Potency [6]: inactive
- Potency [7]: inactive
- Potency [8]: inactive
- Potency [17]: inactive
- Potency [9]: inactive
- Potency [10]: inactive
- Potency [11]: inactive
- Potency [12]: inactive
- Potency [13]: inactive
- Potency [14]: inactive
- Potency [15]: inactive
- outcome [16]: inactive
